# Only a selection was taken, and hits are over-represented in it overall.
# Giardia FBPA inh – blocks Giardia fructose-bisphosphate aldolase activity; Potency, µM (top dose mostly 59.6 µM), inactives show at the highest dose activity, negative = inhibition, hits mostly inhibitors; A8B2U2; purified Giardia FBPA; AID 2451; actives 0.71% (n = 290,000); further: potency means the concentration at half of the fitted maximal effect; on the % scale 0 is the no-effect control and ±100 the full control effect; nearly all actives have a fitted effect of over 55% in size
#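 Giardia FBPA (40 nM reagent) was preincubated 10 min at RT with compound (up to 57.5 uM final), then substrate plus GAPDH/TPI/NAD/arsenate coupling system with diaphorase/resazurin was added; resorufin fluorescence (525/598 nm) was read after 20 min.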
# Tb PYK inh – T. brucei pyruvate kinase inhibition. AID 624173. TbPYK enzyme, Kinase-Glo Plus ATP luminescence, 45 min. actives 0.12% (n = 410,000). Potency, µM (highest dose often 76.8 µM), without a hit: at the highest dose activity, negative = inhibition, actives largely listed as inhibitors. Q57TT1; further: potency means the concentration at half of the fitted maximal effect; on the % scale 0 is the no-effect control and ±100 the full control effect; nearly all actives have a fitted effect of over 50% in size
#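 T. brucei PYK with substrate was exposed to pin-transferred compounds across a concentration series, then started with 130 uM ADP (final). After 45 min at room temperature, Kinase-Glo Plus luminescence was read, normalized and curve-fitted.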
# CHX counter – counter-screen for Shiga toxin inhibitors: cycloheximide protein synthesis inhibition. cell reporter, cycloheximide protein synthesis inhibition counterscreen. max response, %. actives 12% (n = 300,000). AID 2314; in the data active means max response mostly above about 13%, no sharp cut-off; inactive means mostly below about 14%; further: read at 38.3 µM for the half of the compounds with a filed dose; 0% is about no effect
# Shiga inhibitor – inhibitors of Shiga toxin in Vero cells. Vero cells, Shiga toxin protein synthesis inhibition reporter. inhibition, % at 38.7 µM. actives 9.2% (n = 290,000). AID 2315; in the data active means inhibition mostly above about 28%, no sharp cut-off; inactive means mostly below about 43%; further: 0% is about no effect
# Sm TGR inh – blocks Schistosoma mansoni thioredoxin glutathione reductase | actives 3% (n = 360,000) | AID 485364 | purified TGR, DTNB reduction, TNB absorbance 405 nm | Potency, µM (highest dose often 114 µM), for inactives: at the highest dose activity change, negative = inhibition, actives largely listed as inhibitors | Q962Y6; further: potency means the concentration at half of the fitted maximal effect; on the % scale 0 is the no-effect control and ±100 the full control effect; nearly all actives have a fitted effect of over 60% in size
#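 First, TGR (20 nM dispensed) and NADPH were mixed with compound. Second, a 15 min room-temperature incubation followed. Third, further NADPH and then DTNB were added to start the reaction. Finally, TNB absorbance was monitored kinetically.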
# LmPK inh – inhibitors of Leishmania mexicana pyruvate kinase; Potency, µM (highest dose often 57.5 µM), for the others: at the highest dose activity change, negative = inhibition, most hits filed as inhibitors; actives 0.37% (n = 290,000); purified LmPK, Kinase-Glo ATP luminescence, 1 h; Q27686; further: potency means the concentration at half of the fitted maximal effect; on the % scale 0 is the no-effect control and ±100 the full control effect
# Target sequence (Q27686 whole entry, looked up): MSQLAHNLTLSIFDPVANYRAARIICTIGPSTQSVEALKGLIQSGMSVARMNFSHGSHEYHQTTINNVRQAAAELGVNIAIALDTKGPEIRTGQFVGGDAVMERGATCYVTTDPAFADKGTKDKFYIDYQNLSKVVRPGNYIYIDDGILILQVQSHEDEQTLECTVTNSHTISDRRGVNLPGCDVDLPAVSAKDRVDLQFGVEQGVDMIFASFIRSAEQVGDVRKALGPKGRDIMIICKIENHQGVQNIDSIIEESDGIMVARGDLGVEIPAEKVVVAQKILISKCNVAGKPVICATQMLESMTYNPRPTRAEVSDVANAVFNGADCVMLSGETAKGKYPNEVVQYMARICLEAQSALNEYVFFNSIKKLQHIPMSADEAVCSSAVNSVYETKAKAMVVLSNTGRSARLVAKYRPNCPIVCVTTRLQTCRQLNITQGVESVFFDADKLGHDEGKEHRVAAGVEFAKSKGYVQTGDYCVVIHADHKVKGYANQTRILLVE
#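 qHTS format; LmPK 0.1 nM; substrates PEP 0.5 mM and ADP 0.1 mM. One-hour room-temperature incubation, then coupled luciferase luminescence; 0.5 nM enzyme wells mark activation.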
# * marks the source's active call; other numbers are inactive results; u = inconclusive; x = no result shown; + = active, no number; [ ] = remark or other dose. Unless noted, the call rests on the fitted dose curve; in most records, active means well fitted curve in the direction sought with a large enough effect; inconclusive means small, poorly fitted or top-dose-only effect, or another doubt; inactive means no such curve, though single readings can be large; an effect the other way counts as inactive or inconclusive.
SMILES,Giardia FBPA inh,Tb PYK inh,CHX counter,Shiga inhibitor,Sm TGR inh,LmPK inh
O=C(CSc1nnc(-c2c[nH]c3ccccc23)o1)N1CCCCC1,-3.4%,2.6%,25.8*,69.7*,-3.5%,-0.6%
Cc1c(S(=O)(=O)c2ccccn2)c(N)n(Cc2ccccc2Cl)c1C,-6.7%,-3.3%,-2.6,4.8,2µM*,-2.1%
COc1ccc(C(C)(C)C)cc1NC(=O)CCCN1C(=O)NC(C)(C)C1=O,x,4.9%,x,x,-4.7%,x
Nc1c2c(nc3ccccc13)N(c1ccccc1)CC2,u,-1.6%,7.3,7.5,-9.2%,-2.2%
CN(C)Cc1ccccc1-c1cncnc1NCc1cccnc1,-14.4%,x,x,x,x,x
CCCCCCCCCCC1=C(C)C(=O)C(OC)=C(OC)C1=O,u,x,-2.8,-12.9,x,x
Cc1ccc(NC(=O)CSc2nnc(-c3cccs3)o2)cc1S(=O)(=O)N(C)C,2.4%,x,26.6*,117.0*,x,1.1%
CCOc1ccc(-c2cccc(NC(=O)COc3ccccc3)c2)nn1,10.0%,-2.4%,26.6*,18.8,-1.6%,1.2%
CC(C)NC(=O)c1cc(-c2ccco2)nn1-c1ccc(Cl)cc1,x,u,-4.5,-18.7,2.82µM*,-9.4%
CCN(Cc1nc(-c2cccc(Cl)c2)no1)CC1CCCO1 (configuration not stated),0.0%,-1.8%,13.2*,24.5,-0.5%,7.9%
Cc1ccc(-c2cc(NC(=O)CCl)n(-c3ccccc3)n2)cc1,-25.1%,u,52.9*,61.7,u,9.4%
O=C(NC1CCCC1)C(c1ccc(Cl)cc1)N(Cc1ccc(F)cc1)C(=O)CCl (configuration not stated),-6.7%,-1.6%,-2.0,-5.0,7.08µM*,0.1%
COc1ccc(C[C@@H]2CN3C(=NC[C@@H]3C)N2C[C@H](C)NC(=O)c2ccc(C)c(Br)c2)cc1,-0.6%,0.5%,1.3,-7.3,22.4µM*,1.2%
O=C(O)c1ccc(Cn2nnc3sc4c(c3c2=O)CCCC4)cc1,u,-6.9%,41.3*,166.6*,-9.6%,0.5%
O=C(CSc1ccc(F)cc1)Nc1ccc(Br)cc1,0.4%,1.8%,46.9*,67.0*,1.8%,0.3%
Cc1ccccc1CNC(=O)C(=O)NCCC1CCCCN1S(=O)(=O)c1ccccc1 (configuration not stated),x,-6.7%,x,x,0.6%,x
COC(=O)c1c(S(C)(=O)=O)nc(-c2ccccc2)[nH]c1=O,5.4%,-3.6%,-5.2,11.8,25.1µM*,0.9%
Cc1c(Cl)cccc1NC(=O)CNC(=O)c1ccco1,6.7%,1.5%,-1.4,-2.8,-10.6%,1.7%
O=C(CSc1ccc(-c2ccco2)nn1)c1ccccc1,-26.8%,u,23.5*,31.6*,8.91µM*,-14.3%
Nc1cccc(NC(=O)c2ccco2)c1,1.2%,4.8%,8.1*,15.6,18.1%,-2.7%
Cn1cnc([N+](=O)[O-])c1S(=O)(=O)Oc1ccc(Cl)cc1,x,-5.1%,x,x,x,x
Cc1cc(N/N=C/c2ccccc2)nc(N2CCOCC2)n1,-3.4%,-4.4%,19.0*,54.8,-7.7%,1.5%
COc1cc2c(cc1OC)C(c1ccc(Cl)cc1)N(c1cccc(C#N)c1)C(=O)C2 (configuration not stated),x,-1.8%,x,x,5.0%,x
Cc1cc(C(=O)N/N=C/c2cccs2)no1,13.0%,3.4%,39.9*,57.6*,-3.4%,-0.2%
Cc1ccc([C@@H]2[C@@H]3C(=O)N(c4ccccc4)C(=O)[C@@H]3[C@]3(C)C(=O)N(Cc4ccccn4)CC(=O)N23)o1,4.6%,-1.3%,5.3,7.4,u,-1.3%
SMILES,Giardia FBPA inh,Tb PYK inh,CHX counter,Shiga inhibitor,Sm TGR inh,LmPK inh
Cc1ccsc1C(=O)OCc1nc2ccccc2c(=O)[nH]1,-8.4%,-3.2%,58.3*,61.1*,2.6%,-2.5%
CC(=O)Nc1ccc(NC(=O)C(C)OC(=O)/C=C/c2cccs2)cc1 (configuration not stated),6.1%,-2.5%,4.5,-4.5,-9.0%,1.4%
CSCCC(NC(=O)c1ccccc1)C(=O)NNC(=O)c1csc(N2CCOCC2)n1 (configuration not stated),x,-1.3%,-1.6,19.8,-20.2%,-1.9%
Cc1cc(NC(=O)CCS(=O)(=O)c2nc(-c3ccccc3)cc(C(F)(F)F)n2)no1,1.7%,-1.8%,5.1,-15.5,31.6µM*,2.0%
O=c1[nH]c2cc3c(cc2cc1CN(Cc1nnnn1CC1CCCO1)C1CCCC1)OCO3 (configuration not stated),-17.6%,4.0%,16.4,-2.4,25.1µM*,0.9%
CCn1nnc2cc(C(=O)NCC(c3ccccc3OC)N(C)C)ccc21 (configuration not stated),-4.9%,0.5%,10.2,28.6,u,0.2%
Cc1ccc(Cn2c(CO)cnc2SCC(=O)NCc2ccccc2Cl)cc1,x,-4.8%,x,x,-0.9%,x
O=C(/C=C/c1ccc(Cl)cc1)N(Cc1ccccc1)C1CCS(=O)(=O)C1 (configuration not stated),2.4%,-6.6%,-2.2,-14.6,-10.5%,-1.4%
Cc1nc2c(ccc3c([N+](=O)[O-])cccc32)c(C)c1C,-4.7%,2.0%,36.7*,74.8,0.0%,-2.9%
COc1ccc(C(=O)NNC(=O)c2ccc3ccccc3c2)cc1,x,6.0%,x,x,x,x
CCCn1c(SCC(=O)N(C2CCCCC2)C2CCS(=O)(=O)C2)n[nH]c1=O (configuration not stated),x,-4.2%,x,x,-19.1%,x
OCCOC[C@H]1O[C@H](OCCO)[C@H](OCCO)[C@@H](OCCO)[C@@H]1OCCO (tested in a mixture with another compound),x,5.5%,x,x,x,x
CCOC(=O)c1[nH]c(C)c(CCC(=O)NCc2ccc(CC)cc2)c1C,x,1.7%,x,x,-0.3%,x
CCc1ccc2oc(C(=O)NC3CCS(=O)(=O)C3)cc(=O)c2c1 (configuration not stated),-0.1%,0.0%,-3.2,-4.7,-5.0%,5.5%
CC1CCC(NC(=O)CC(NC(N)=O)c2ccccc2Cl)CC1 (configuration not stated),3.5%,-2.8%,31.3*,57.1,-1.0%,0.9%
Cc1cccc(C)c1NC(=O)CN(C)C(=O)Cc1cccc(C(F)(F)F)c1,10.9%,-4.2%,20.9,31.4*,2.2%,4.0%
N=c1n(CC(=O)c2cccc([N+](=O)[O-])c2)c2ccccc2n1Cc1ccccc1,-6.5%,-10.4%,5.7,14.6,-2.2%,-2.5%
CC1(C)OC[C@@H]2O[C@@]3(C(=O)O)OC(C)(C)O[C@@H]3[C@@H]2O1,x,3.4%,x,x,x,x
COc1ccc(-c2cn3c(C)c(C(=O)Nc4cc(NC(C)=O)ccc4OC)sc3n2)cc1,0.4%,-11.6%,1.2,6.2,1.5%,-3.6%
CN(C)S(=O)(=O)c1ccc2c(c1)nc(CCC(=O)Nc1ccc3c(c1)OCO3)n2C,-11.3%,2.3%,9.6*,48.0*,-9.5%,1.0%

# Source: PubChem
